The campaign covered roughly 340,000 compounds. About 12,000 (3.5%) were called active. Inconclusive results (about 18%) are left out. Calls come from the whole dose curve; as a rule, active = well fitted inhibition curve with a large enough effect; inconclusive = small, poorly fitted or top-dose-only effect, or another doubt; inactive = no such curve, though single readings can be large or run the other way. What follows is part of a selection rich in actives, with near analogues and random picks from the rest. Where a call stands in place of a potency, no number is given.
Test: qHTS Assay for Inhibitors of Hepatitis C Virus (HCV)
Conditions: Huh7.5.1 HCVcc-Cre infection, luciferase reporter, 44 h; series mostly up to 41.8 µM
From the text: Hepatitis C virus (HCV) infects about 200 million people in the world. Many infected people progress to chronic liver disease including cirrhosis with a risk of developing liver cancer. To date, there is no effective vaccine for hepatitis C. Current therapy based on interferon is only effective in about half of the patients and is associated with significant adverse effects. The fraction of people with HCV who can complete a successful treatment is estimated to be no more than 10 percent. Recent development of direct-acting antivirals against HCV, such as protease and polymerase inhibitors, is promising but still requires combination with peginterferon and ribavirin for maximal efficacy. In addition, these agents are associated with high rate of resistance and many have significant side effects. Due to the lack of a culture system for infectious HCV, the search for new HCV drugs has been greatly hampered. […] High-throughput screening (HTS) with an infectious HCV system would cover the complete spectrum of potentially druggable targets in all stages of HCV lifecycle, and would have more biological relevance than other cell-based assays. Moreover, targeting several key processes in the viral life cycle may not only increase antiviral efficacy; more importantly, it may also reduce the capacity of the virus to develop resistance to the compound. The goal of this project is to identify novel HCV inhibitors as new therapies for hepatitis C, using a highly sensitive and specific assay platform which is based on a HCV infectious cell culture system established in the laboratory and adapted for high-throughput HCV drug screen. NIH Chemical Genomics Center [NCGC] NIH Molecular Libraries Probe Centers Network [MLPCN] MLPCN Grant: MH095511 Assay Submitter (PI): Jake Liang, NIDDK
The assay will start with plating 1,000 cells/well in 3 µL volume and culture for 4 h. Then 23 nL of compounds from the library collection will be added to each well, followed by adding 2.5 µL of HCVcc-Cre virus (~ 0.5 moi) and further cultured for 44 h before the luciferase assay. A volume of 4.5 µL luciferase substrates will be added to each well and the plates will be incubated at room temperature for 15 min. and then read for 15 sec. for the luciferase activity

| Structure (SMILES) | Potency | activity change, negative = inhibition |
| --- | --- | --- |
| CCOc1ccc(S(=O)(=O)N2CCN(C(=S)NCC3CCCO3)CC2)cc1 (configuration not stated) |  | -4.09% [at 8.37 µM] (inactive) |
| O=C(COc1ccccc1F)NNC(=O)c1cc(Br)ccc1Cl | inactive |  |
| COc1cc(NC(=S)NCc2ccco2)c(OC)cc1Cl | inactive |  |
| O=C(O)c1ccccc1/C=N/Nc1ccc(S(=O)(=O)Nc2ccc(Cl)cc2)cc1[N+](=O)[O-] | inactive |  |
| Cc1ccc(-c2nn(-c3ccc(F)cc3)cc2C(=O)NCC(c2cccs2)N2CCOCC2)cc1 (configuration not stated) | inactive |  |
| O=c1c2ccccc2ncn1CCc1ccncc1 | inactive |  |
| Cn1c2c(c(=O)n(C)c1=O)CN(Cc1ccco1)CN2 | inactive |  |
| CCn1c(/C=N/NC(=O)c2ccc(OC)cc2)nc2ccccc21 | 17.8 µM (active) |  |
| CSc1nc(C)cc(SC(C(C)=O)C(=O)Nc2ccccc2)n1 (configuration not stated) | inactive |  |
| CC1=CC(C)(C)N(C(=O)CSc2nnc(-c3ccccc3)o2)c2ccc(C)cc21 | 11.2 µM (active) |  |
| COc1cc(/C=C2\CCCc3c2nc2ccccc2c3C(=O)O)cc(Cl)c1O | inactive |  |
| COc1cccc(CNC(=O)COc2cc(O)c3c(c2)OC(C)(C)CC3=O)c1 | 5.01 µM (active) |  |
| CC1=CC(=Cc2sc3ccccc3[n+]2C)C=C(C)O1 | 5.01 µM (active) |  |
| Cc1nc(NC(=O)CN(C)S(=O)(=O)c2ccc(Cl)cc2)sc1C | inactive |  |
| O=C1/C(=C/c2ccc3c(c2)OCO3)CCC/C1=C\c1ccc2c(c1)OCO2 | inactive |  |
| Clc1ccc(Nc2ccc3ccccc3n2)cc1 | inactive |  |
| Cc1ccc(S(=O)(=O)N2CCOCC2)cc1NC(=O)COC(=O)c1cnccn1 | inactive |  |
| Fc1ccc2[nH]c3c(N4CCSCC4)ncnc3c2c1 | 6.31 µM (active) |  |
| CCC(C)N(C(=O)CSc1nnnn1-c1ccccc1OC)C1CCS(=O)(=O)C1 (configuration not stated) | inactive |  |
| CCOC(=O)c1[nH]c2c(c1-c1ccccc1)C(=O)CC(c1ccc(Cl)cc1)C2 (configuration not stated) | inactive |  |
| COc1ccc(CNC(=O)COC(=O)c2ccc(C)c(S(=O)(=O)N3CCOCC3)c2)cc1OC | inactive |  |
| COC(=O)c1cc(-c2cccs2)nc2ccccc12 | 12.6 µM (active) |  |

| Structure (SMILES) | Potency | activity change, negative = inhibition |
| --- | --- | --- |
| O=C(N/N=C/c1cc(Br)c(O)c([N+](=O)[O-])c1)C(O)(c1ccccc1)c1ccccc1 | inactive |  |
| CN(CC(=O)Nc1cccc(F)c1)CC(=O)Nc1cccc([N+](=O)[O-])c1 | inactive |  |
| CC(=O)c1sc(NC(=O)CCCOc2ccccc2C)nc1C | inactive |  |
| OCCCNc1nc(-c2ccccc2)c2cc(Cl)ccc2n1 | inactive |  |
| COc1cc(C(=O)CCc2ccc3c(c2)OCO3)cc(OC)c1OC | 14.1 µM (active) |  |
| Cn1c(=O)[nH]c2c(c(C(=O)O)nn2C)c1=O | inactive |  |
| Cc1ccc(Nc2nc(-c3sc(NC(=O)c4ccccc4)nc3C)cs2)cc1 | inactive |  |
| CC(C)OC(=O)c1ccc(NCc2cc(O)ccc2O)cc1Cl | 6.31 µM (active) |  |
| O=C(CCNC(=O)c1ccc(Cl)cc1)NC1CCCc2ccccc21 (configuration not stated) | inactive |  |
| CN1CCN(CCCCOc2cccc3ccccc23)CC1 | 10 µM (active) |  |
| CSc1ncc(Sc2ccccc2)c(C(=O)O)n1 | inactive |  |
| NC(=O)C1(Nc2ccccc2Cl)CCCC1 | inactive |  |
| O=C(CCCCCCCC(=O)N1CCCCC1)N1CCCCC1 | inactive |  |
| COc1ccc(-n2nc(C(=O)NCC(=O)N3CCC(C(N)=O)CC3)c3ccccc3c2=O)cc1OC | inactive |  |
| O=C(CSc1n[nH]c(-c2cccs2)n1)N1CCCCC1 | inactive |  |
| CN(CC(=O)NCc1ccc2c(c1)OCO2)CC(=O)Nc1ccc(F)c(F)c1F | inactive |  |
| COc1cc(Cl)c(C)cc1NC(=O)CSc1nnc(CN2CCCC2)o1 | inactive |  |
| O=C(COC(=O)c1ccco1)Nc1ccc(Cl)cn1 | inactive |  |
| O=S1(=O)CSCS(=O)(=O)C1 | inactive |  |
| COc1ccc(OCC(=O)Nc2ccc(NC(=O)c3ccco3)c(C)c2)cc1 | inactive |  |
| O=c1nc(NO)ccn1C1CCCO1 (configuration not stated) | inactive |  |
| CC/C(=C\c1ccc(Cl)cc1)c1ccncc1 | inactive |  |

| Structure (SMILES) | Potency | activity change, negative = inhibition |
| --- | --- | --- |
| COc1ccc(C(=NN)c2ccc(OC)cc2)cc1 | inactive |  |
| O=C(N/N=C/c1ccc(O)c2ccccc12)c1cccnc1 | inactive |  |
| Cc1cccc(-n2ncc3c(=O)[nH]c(SCC(=O)Nc4cc(C)on4)nc32)c1 | inactive |  |
| COc1ccc(-n2nc(C(=O)NCC(=O)N3CCCCCC3)c3ccccc3c2=O)cc1Cl | 11.2 µM (active) |  |
| O=C(CSc1ccccn1)N1CCN(S(=O)(=O)c2ccc(Cl)cc2)CC1 | inactive |  |
| CN(c1ccccc1)S(=O)(=O)c1cccc(NC(=O)Cc2c(F)cccc2Cl)c1 | 8.91 µM (active) |  |
| O=C(COC(=O)CSc1ccccc1)Nc1ccc(F)cc1F | inactive |  |
| O=C(CN1CCOCC1)Nc1cccc([N+](=O)[O-])c1 | inactive |  |
| CC1(c2ccccc2)NC(=O)N(CC(=O)Nc2cc(Cl)ccc2N2CCOCC2)C1=O (configuration not stated) | inactive |  |
| O=C(NN1CCOCC1)c1cccc(F)c1 | inactive |  |
| COc1ccc(CCNc2ncnc3c2nnn3Cc2ccccc2)cc1 | inactive |  |
| COc1cccc(NC(=S)NCc2ccco2)c1 | inactive |  |
| CC(C)(C)CC(C)(C)NCC(O)COCCOc1ccc(Br)cc1 (configuration not stated) | 6.31 µM (active) |  |
| COc1cccc(CC(=O)OCC(=O)NCc2ccc3c(c2)OCO3)c1 | inactive |  |
| Cc1ccc(-c2nc(CS(=O)CC(=O)NC3CCCC3)c(C)o2)cc1 (configuration not stated) | inactive |  |
| Cc1cc(C)c(C=NNc2nc3c([nH]2)c(=O)n(C)c(=O)n3C)c(C)c1 | inactive |  |
| CCOc1ncccc1C(=O)Nc1ccc2c(c1)OCCO2 | inactive |  |
| COc1ccccc1OCCCCCCN1CCN(C)CC1 | inactive |  |
| COc1ccccc1NS(=O)(=O)c1ccc(C)c(C(=O)NNC(=O)c2csc(N3CCOCC3)n2)c1 | inactive |  |
| S=C(Nc1ccc(Cl)cc1Cl)N1CCCC1 | inactive |  |
| CCN(CC)S(=O)(=O)c1ccc(Cl)c(C(=O)NC(C)C(c2cccs2)N2CCCC2)c1 (configuration not stated) | 14.1 µM (active) |  |
| COc1ccc(NC(=O)CC2SC(N3CCCCC3)=NC2=O)cc1OC (configuration not stated) | inactive |  |

| Structure (SMILES) | Potency | activity change, negative = inhibition |
| --- | --- | --- |
| Cc1ccc(NC(=O)CC(=O)Nc2ccc(C)cc2)cc1 | inactive |  |
| CC1=C(C(=O)OCc2ccccc2)C(c2ccc(C(F)(F)F)cc2)NC(=O)N1CCCCCC(=O)O (configuration not stated) | inactive |  |
| CC(=O)Oc1ccc(-c2nc3c(C)cccc3c(=O)o2)cc1 | inactive |  |
| Cc1ccc(CSc2nc3[nH]ncc3c(=O)[nH]2)cc1 | inactive |  |
| CC1(C)NC(=O)N(CC(=O)N2CCN(S(=O)(=O)c3ccccc3F)CC2)C1=O | inactive |  |
| O=C(/C=C/c1ccccc1)c1ccoc1 | inactive |  |
| C/C(=N\NC(=S)Nc1ccc(C)cc1)c1cc2ccccc2o1 | 10 µM (active) |  |
| CC[C@]12c3[nH]c4cc(CCC(=O)N(C)C)ccc4c3CCN1C(=O)[C@@H](CC(=O)NCc1ccco1)C[C@@H]2C(=O)N1CCN(C(=O)c2ccco2)CC1 |  | -1.33% [at 8.37 µM] (inactive) |
| CCOc1cc2[nH]c(=S)n(Cc3ccc(C(=O)NCCOC)cc3)c(=O)c2cc1OCC | inactive |  |
| CN(C(=O)c1cccc(NC(=O)Cc2ccc(NC(=O)C3CCCN(C(=O)C4CC4)C3)cc2)c1)C1CC1 (configuration not stated) | inactive |  |
| CCOC(=O)c1ccccc1NC(=O)CSc1nc2c(sc(=S)n2CC)c(=O)[nH]1 | inactive |  |
| COc1ccccc1Cn1c(=S)[nH]c2cc(C(=O)N3CCN(C)CC3)ccc2c1=O | inactive |  |
| Cc1cc(C)c[n+](-c2nc3ccccc3nc2[N-]S(=O)(=O)c2cccs2)c1 | inactive |  |
| CCOc1ncccc1C(=O)OCC(=O)N1c2ccccc2CC1C (configuration not stated) | inactive |  |
| c1ccc(-c2c[nH]c(-c3ccccc3)c2)cc1 | inactive |  |
| CCOC(=O)C1(CCOC)CCN(Cc2ccc(C(=O)OC)cc2)CC1 | inactive |  |
| COC(=O)c1cc(C(=O)CSc2nc(C)cc(C)n2)ccc1O | inactive |  |
| CC(=O)N1c2ccc(S(=O)(=O)N3CCCC(C(=O)Nc4cccc(F)c4)C3)cc2CC1C (configuration not stated) | 11.2 µM (active) |  |
| CSCCC(NC(=O)COc1ccccc1)C(=O)N(C)CC(=O)Nc1ccc(C)cc1 (configuration not stated) | inactive |  |
| CCOC(=O)c1ccc(NC(=O)CS(=O)(=O)c2cn(CC)c3ccccc23)cc1 | 14.1 µM (active) |  |
| Cc1csc(=O)n1CC(=O)Nc1ccc(S(C)(=O)=O)cc1 | inactive |  |
| N/C(=N\OC(=O)CCc1ccccc1)c1cccnc1 | inactive |  |

| Structure (SMILES) | Potency | activity change, negative = inhibition |
| --- | --- | --- |
| CCOC(=O)C1CCCN(C(=O)/C=C/c2ccc(OC)cc2)C1 (configuration not stated) | inactive |  |
| O=C(Nc1cccc(Br)c1)C1CC(=O)N(C2CCCC2)C1 (configuration not stated) | inactive |  |
| COc1cccc(NC(=O)CN(C)CC(=O)c2c(N)n(Cc3ccccc3)c(=O)n(C)c2=O)c1 | inactive |  |
| O=C(NCCN1C(=O)S/C(=C\c2cccnc2)C1=O)c1cccc(OC(F)F)c1 | inactive |  |
| Cc1cc(-c2cccs2)nc(-n2cccc2)n1 | 5.01 µM (active) |  |
| CCOC(=O)C1=C(c2ccc(OC)cc2)C(=O)c2ccccc2C1=O | 7.08 µM (active) |  |
| O=C1CSc2ccc(C(=O)NCc3ccccn3)cc2N1 | inactive |  |
| Cc1cc(C)c(S(=O)(=O)n2cc(C(C)C(N)C(=O)O)c3ccccc32)c(C)c1 (configuration not stated) | inactive |  |
| CNC(=O)N1c2ccccc2C=Cc2ccccc21 | inactive |  |
| C#CCOCCOCCOCCNc1nc(N2CCN(C(=O)Cn3cc(CCO)nn3)CC2)nc(N2CCN(C(=O)Cn3cc(CCCN=C(N)N)nn3)CC2)n1 | inactive |  |
| COCCOC(=O)c1[nH]c2c(c1C)C(=O)CC(c1ccc(OC)cc1)C2 (configuration not stated) | inactive |  |
| Cc1noc(C)c1NC(=O)Nc1cccc2c1O[C@H](CN(C)S(=O)(=O)c1c(C)noc1C)[C@@H](C)CN([C@H](C)CO)C2=O | inactive |  |
| Cc1c(C(=O)Nc2ccccc2)sc2nc3n(c(=O)c12)CCCCC3 | inactive |  |
| C#CCOCCOCCOCCNc1nc(N2CCN(C(=O)[C@H](CCCN=C(N)N)n3cc(C(N)[C@@H](C)CC)nn3)CC2)nc(N2CCN(C(=O)[C@H](CO)n3cc([C@@H](N)C(C)C)nn3)CC2)n1 (some centres not stated) | inactive |  |
| COc1ccccc1C(=O)Nc1ccc(C)c(S(=O)(=O)N2CCCCC2)c1 | 7.08 µM (active) |  |
| COc1cc2c(cc1CNC[C@H]1O[C@@H](n3cnc(C(N)=O)n3)[C@H](O)[C@@H]1O)OCO2 | inactive |  |
| COc1ccc2c(c1)O/C(=C\c1ccccc1O)C2=O | inactive |  |
| Cc1ccc2nc(C)cc(N/N=C/c3ccc(F)cc3)c2c1 | inactive |  |
| CCCCCCCCCCCCn1ccc(=N)cc1 | 0.501 µM (active) |  |
